Measurements from PubChem BioAssay (EPA / NIEHS).
Inconclusive results are not listed. The source holds several records for some structures; these can differ, active in one and inactive in another. Activity calls are given as the source filed them. How the source made its calls, unless noted: active means hit-call score of the fitted dose curve at least 0.9, where 1 is the maximum; inactive means score below 0.9.

Tests used:
[1] = read-out: Monokine induced gamma interferon (MIG), CXCL9 (gene 4283); assay: BSK_3C_MIG: BioMAP Diversity Plus: 3C Assay for Monokine induced gamma interferon (MIG) Biomarker Activity (AID 2283021); settings: primary human endothelial cells (HUVEC); actives raise or lower the signal;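 on AC50: MIG protein level measured by immunoassay in the treated endothelial cultures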
In short: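 Endothelial primary cells (human umbilical vein) are dosed with test chemical in the 3C system. MIG levels are measured by ELISA at 24 h and fitted in both directions relative to DMSO.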

[2] = read-out: Matrix Metallopeptidase 1 (MMP1), MMP1 (gene 4312); assay: BSK_BE3C_MMP1: BioMAP Diversity Plus: BE3C Assay for Matrix Metallopeptidase 1 (MMP1) Biomarker Activity (AID 2283024); settings: primary human bronchial epithelial cells; actives raise or lower the signal
In short: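 MMP1 signal, measured by ELISA after a 24 h chemical exposure of human primary bronchial epithelial cells, is analysed with bidirectional fitting using DMSO as negative control.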

[3] = BSK_3C_Vis: BioMAP Diversity Plus: 3C Assay for Morphology Visualization (AID 2283025); settings: primary human endothelial cells (HUVEC);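 further: fitted both ways so gain or loss versus DMSO counts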
In short: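 Morphology read by light microscopy serves as a background control for the multiplexed 3C assay in human umbilical vein endothelial cells, taken 24 h after dosing, with DMSO as the negative control and bidirectional curve fitting.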

[4] = read-out: Pselectin, SELP (gene 6403); assay: BSK_4H_Pselectin: BioMAP Diversity Plus: 4H Assay for Pselectin Biomarker Activity (AID 2283026); settings: primary human endothelial cells (HUVEC); actives raise or lower the signal
In short: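 Endothelial primary cells (human umbilical vein) are dosed, incubated 24 h, and assayed for surface P-selectin by ELISA; responses in either direction are fitted relative to the DMSO negative control.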

[5] = BSK_4H_SRB: Viability Assessment in the BioMAP Diversity Plus: 4H Assay (AID 2283027); settings: primary human endothelial cells (HUVEC);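 further: cells exposed to compound for 24 h before staining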;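 on AC50: curves fitted both ways versus DMSO so AC50 may be loss or gain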
In short: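 Cytotoxicity read-out in primary human endothelial cells: after 24 h compound exposure, cells were TCA-fixed (10%), stained with 0.1% SRB and absorbance taken at 560 nm. Values fitted in both directions relative to DMSO.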

[6] = BSK_BE3C_SRB: Viability Assessment in the BioMAP Diversity Plus: BE3C Assay (AID 2283028); settings: primary human bronchial epithelial cells;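 on AC50: fitted both ways so AC50 may mark signal gain or loss versus DMSO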
In short: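 Human bronchial epithelial primary cells in confluent culture, 24 h after chemical dosing; total protein by 0.1% SRB staining after 10% TCA fixation, read at 560 nm. Bidirectional fitting versus DMSO baseline.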

[7] = read-out: Thrombomodulin, THBD (gene 7056); assay: BSK_3C_Thrombomodulin: BioMAP Diversity Plus: 3C Assay for Thrombomodulin Biomarker Activity (AID 2283029); settings: primary human endothelial cells (HUVEC); actives raise or lower the signal
In short: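 Endothelial cells from umbilical vein are dosed with test chemical and incubated 24 h. Thrombomodulin is then quantified by ELISA, with DMSO serving as negative control and activity baseline.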

[8] = read-out: Urokinase-type plasminogen activator receptor (uPAR), PLAUR (gene 5329); assay: BSK_4H_uPAR: BioMAP Diversity Plus: 4H Assay for Urokinase-type plasminogen activator receptor (uPAR) Biomarker Activity (AID 2283030); settings: primary human endothelial cells (HUVEC); actives raise or lower the signal
In short: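 Human umbilical vein endothelial cells in the 4H system, 24 h after chemical dosing. Cell-surface uPAR measured by ELISA, fitted in both directions versus DMSO; cytotoxicity checked by SRB total protein in parallel cultures.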

[9] = read-out: Vascular endothelial growth factor receptor 2 (Homo sapiens) (UniProt P35968); assay: BSK_4H_VEGFRII: BioMAP Diversity Plus: 4H Assay for Vascular endothelial growth factor receptor 2 (VEGFR2) Biomarker Activity (AID 2283031); settings: primary human endothelial cells (HUVEC); actives raise or lower the signal
In short: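 Primary human umbilical vein endothelial cells (4H system), 24 h exposure; cell-surface VEGFR2 measured by ELISA. Bidirectional fitting versus DMSO; cytotoxicity checked in parallel by SRB total-protein staining.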

[10] = read-out: Human Leukocyte Antigen - DR isotype (HLADR), HLA-DRA (gene 3122); assay: BSK_BE3C_HLADR: BioMAP Diversity Plus: BE3C Assay for Human Leukocyte Antigen - DR isotype (HLADR) Biomarker Activity (AID 2283032); settings: primary human bronchial epithelial cells; actives raise or lower the signal
In short: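 Chemicals are dosed onto BE3C bronchial epithelial cultures of human origin and left 24 h. HLA-DR is then measured by ELISA, and the endpoint is fitted in both directions using DMSO as the activity baseline.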

[11] = read-out: Vascular cell adhesion molecule 1 (VCAM1), VCAM1 (gene 7412); assay: BSK_4H_VCAM1: BioMAP Diversity Plus: 4H Assay for Vascular cell adhesion molecule 1 (VCAM1) Biomarker Activity (AID 2283033); settings: primary human endothelial cells (HUVEC); actives raise or lower the signal
In short: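 Chemicals are added to primary human umbilical vein endothelial cells. After 24 h, VCAM-1 levels are measured by ELISA. Values come from bidirectional fitting referenced to DMSO.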

[12] = read-out: Interferon-gamma inducible Protein 10 (IP10), CXCL10 (gene 3627); assay: BSK_BE3C_IP10: BioMAP Diversity Plus: BE3C Assay for Interferon-gamma inducible Protein 10 (IP10) Biomarker Activity (AID 2283034); settings: primary human bronchial epithelial cells; actives raise or lower the signal
In short: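 IP-10 quantified by ELISA serves as the endpoint. Cells: primary human bronchial epithelium, read 24 h after compound addition. Activity is derived by bidirectional fitting with DMSO as negative control.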

[13] = read-out: Monokine induced gamma interferon (MIG), CXCL9 (gene 4283); assay: BSK_BE3C_MIG: BioMAP Diversity Plus: BE3C Assay for Monokine induced gamma interferon (MIG) Biomarker Activity (AID 2283035); settings: primary human bronchial epithelial cells; actives raise or lower the signal
In short: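 ELISA quantified MIG after 24 h exposure of primary bronchial epithelial cultures, analysed in both directions relative to DMSO. Cytotoxicity tracked in parallel cultures by sulforhodamine B staining.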

[14] = read-out: Transforming growth factor beta 1 (TGFb1), TGFB1 (gene 7040); assay: BSK_BE3C_TGFb1: BioMAP Diversity Plus: BE3C Assay for Transforming growth factor beta 1 (TGFb1) Biomarker Activity (AID 2283036); settings: primary human bronchial epithelial cells; actives raise or lower the signal
In short: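 Bronchial epithelial primary cells are treated with test chemical, then TGF-b1 is quantified by ELISA after 24 hours. Values derive from bidirectional fitting against DMSO, with cytotoxicity checked by SRB staining in parallel cultures.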

[15] = read-out: Urokinase-type plasminogen activator receptor (uPAR), PLAUR (gene 5329); assay: BSK_BE3C_uPAR: BioMAP Diversity Plus: BE3C Assay for Urokinase-type plasminogen activator receptor (uPAR) Biomarker Activity (AID 2283039); settings: primary human bronchial epithelial cells; actives raise or lower the signal
In short: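 Steps: dose human primary bronchial epithelial cells, incubate 24 h, measure uPAR by ELISA, then fit gain- or loss-of-signal response bidirectionally relative to DMSO.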

[16] = read-out: Interleukin-6 (IL6), IL6 (gene 3569); assay: BSK_CASM3C_IL6: BioMAP Diversity Plus: CASM3C Assay for Interleukin-6 (IL6) Biomarker Activity for (AID 2283040); settings: primary human coronary artery smooth muscle cells; actives raise or lower the signal
[17] = read-out: Tissue plasminogen activator (tPA), PLAT (gene 5327); assay: BSK_BE3C_tPA: BioMAP Diversity Plus: BE3C Assay for Tissue plasminogen activator (tPA) Biomarker Activity (AID 2283041); settings: primary human bronchial epithelial cells; actives raise or lower the signal
In short: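 Gain- or loss-of-signal in tPA, measured by ELISA, derived by bidirectional fitting against DMSO. Cells: human primary bronchial epithelial; read at 24 h after chemical dosing.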

[18] = read-out: Interleukin-8 (IL8), CXCL8 (gene 3576); assay: BSK_CASM3C_IL8: BioMAP Diversity Plus: CASM3C Assay for Interleukin-8 (IL8) Biomarker Activity (AID 2283042); settings: primary human coronary artery smooth muscle cells; actives raise or lower the signal;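 further: IL-8 protein level quantified by ELISA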
[19] = read-out: Human Leukocyte Antigen - DR isotype (HLADR), HLA-DRA (gene 3122); assay: BSK_CASM3C_HLADR: BioMAP Diversity Plus: CASM3C Assay for Human Leukocyte Antigen - DR isotype (HLADR) Biomarker Activity (AID 2283043); settings: primary human coronary artery smooth muscle cells; actives raise or lower the signal;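 further: cell-surface HLA-DR protein level quantified by ELISA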
[20] = molecular target: human Vitamin D Receptor (VDR), VDR (gene 7421) (UniProt P11473); assay: ATG_VDR_TRANS: Attagene TRANS-FACTORIAL HepG2 Assay for human Vitamin D Receptor (VDR) (AID 2283022; active means hit-call score of the fitted dose curve at least 0.9, where 1 is the maximum)
human Vitamin D Receptor (VDR), VDR (gene 7421), sequence (P11473 whole entry, looked up, the tested form may be a part): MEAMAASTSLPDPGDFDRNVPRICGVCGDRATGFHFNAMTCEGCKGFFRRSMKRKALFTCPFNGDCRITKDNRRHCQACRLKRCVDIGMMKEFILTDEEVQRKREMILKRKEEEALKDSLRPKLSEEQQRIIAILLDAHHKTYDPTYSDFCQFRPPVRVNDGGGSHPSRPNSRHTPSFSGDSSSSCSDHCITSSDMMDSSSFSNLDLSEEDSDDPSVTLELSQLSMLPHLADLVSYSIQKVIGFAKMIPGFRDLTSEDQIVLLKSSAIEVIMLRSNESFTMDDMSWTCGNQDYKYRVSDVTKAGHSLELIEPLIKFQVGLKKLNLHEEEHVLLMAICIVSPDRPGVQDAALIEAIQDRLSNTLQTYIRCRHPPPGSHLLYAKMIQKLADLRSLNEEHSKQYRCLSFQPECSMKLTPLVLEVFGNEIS
In short: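 HepG2 cells were transiently transfected with GAL4-UAS reporter units and a chimeric VDR-Gal4 construct, then dosed for 24 hours. Reporter mRNA was quantified by RT-PCR, fluorescent labeling, HpaI digestion and capillary electrophoresis; gain of signal analysed vs DMSO.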

Measured: AC50

O=C(Nc1ccccc1SSc1ccccc1NC(=O)c1ccccc1)c1ccccc1
active: [3] 14.1 µM | [7] 5.7 µM | [11] 20 µM | [12] 1.03 µM | [19] 5.29 µM
not listed: [20]
inactive: all other assays above

c1ccc(-c2ccccn2)nc1
inactive: all assays above

CO[Si](OC)(OC)c1ccccc1
active: [19] 3.86 µM
inactive: [1] | [20] | [2] | [4] | [5] | [6] | [7] | [8] | [9] | [10] | [11] | [12] | [13] | [15] | [16] | [17] | [18] | [19]

CCCCNc1ccc(NCCCC)c2c1C(=O)c1ccccc1C2=O
active: [2] 6.81 µM | [10] 5 µM | [12] 4.33 µM | [14] 5 µM | [15] 6.83 µM
not listed: [20]
inactive: all other assays above

O=C(Cl)c1cc(C(=O)Cl)cc(C(=O)Cl)c1
active: [1] 29.3 µM | [2] 20 µM | [3] 12.5 µM | [4] 11.6 µM | [5] 26.8 µM | [6] 29.1 µM | [8] 20 µM | [10] 28.8 µM | [11] 14.8 µM | [12] 30.4 µM | [13] 39.1 µM | [15] 24.4 µM | [16] 26.1 µM | [17] 31.8 µM | [18] 30.3 µM | [19] 15.5 µM
inactive: [7] | [9] | [14]
